This is a sample that favours compounds with a hit; in the whole collection about 9% have one here.
HP1b chromo inh = HTS for Inhibitors of HP1-beta Chromodomain Interactions with Methylated Histone Tails; Chromobox protein homolog 1 (Homo sapiens), P83916; AlphaScreen HP1-beta / biotin-H3K9me3 peptide binding; Potency, µM (titrated, usually from 114 µM), inactives show at the top dose activity change, negative = inhibition, usual class: inhibitors; 390,000 tested, 0.56% active; AID 540317, 2011; note: nearly all actives have a fitted effect of over 70% in size
Target sequence (P83916 whole entry, looked up): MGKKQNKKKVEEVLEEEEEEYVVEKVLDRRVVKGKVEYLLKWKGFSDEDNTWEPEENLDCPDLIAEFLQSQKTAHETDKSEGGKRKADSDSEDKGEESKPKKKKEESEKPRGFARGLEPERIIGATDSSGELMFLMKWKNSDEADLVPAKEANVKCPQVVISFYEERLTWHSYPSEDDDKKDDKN
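HP1-beta protein (50 nM final) preincubated 30 min at room temperature with biotinylated H3(1-18)K9me3 peptide (50 nM) in PBS pH 7.4, 0.01% Tween-20, then compound added for 30 min. AlphaScreen streptavidin donor/nickel chelate acceptor beads (10 ug/mL final), 30 min dark, luminescence read.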
G9a inh = qHTS Assay for Inhibitors of Histone Lysine Methyltransferase G9a; 350,000 tested, 8.8% active; G9a H3K9 monomethylation, AlphaScreen, 2 h; Potency, µM (series often up to 102 µM), inactives show at the highest dose activity, negative = inhibition, hits mostly inhibitors; note: % is set by controls: 0 for no effect and ±100 for the full control effect; nearly all actives have a fitted effect of over 75% in size
Target sequence (Q96KQ7 913-1193 limits assumed): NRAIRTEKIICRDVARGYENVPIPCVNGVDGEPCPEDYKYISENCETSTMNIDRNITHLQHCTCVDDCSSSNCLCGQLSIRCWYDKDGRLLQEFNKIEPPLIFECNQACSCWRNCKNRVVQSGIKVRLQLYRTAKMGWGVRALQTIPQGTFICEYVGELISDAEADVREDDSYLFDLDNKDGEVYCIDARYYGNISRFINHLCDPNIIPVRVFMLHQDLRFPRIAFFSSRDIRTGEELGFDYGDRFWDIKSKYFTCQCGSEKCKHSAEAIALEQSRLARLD
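G9a (20 nM) was preincubated 15 min with compound, then reacted 2 h at room temperature with 500 nM biotin-H3K9 peptide and 20 µM SAM. Monomethyl-H3K9 detected by AlphaScreen using anti-H3K9me1 antibody.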
JMJD2A Tudor = qHTS Assay for Inhibitors of JMJD2A-Tudor Domain; Lysine-specific demethylase 4A (Homo sapiens), O75164; AlphaScreen JMJD2A-Tudor / H3K4me3 peptide binding; Potency, µM (highest dose often 114 µM), inactives show at the highest dose activity change, negative = inhibition, actives largely listed as inhibitors; 390,000 tested, 4.4% active; AID 504339, 2011; note: % is set by controls: 0 for no effect and ±100 for the full control effect; nearly all actives have a fitted effect of over 50% in size
BAZ2B inh = qHTS Assay for Inhibitors of BAZ2B; 360,000 tested, 4.4% active; Potency, µM (titrated, usually from 114 µM), inactives show top-dose activity change, negative = inhibition, most hits filed as inhibitors; Bromodomain adjacent to zinc finger domain protein 2B (Homo sapiens), Q9UIF8; AlphaScreen BAZ2B-H3K14Ac peptide displacement; note: % is set by controls: 0 for no effect and ±100 for the full control effect; nearly all actives have a fitted effect of over 60% in size
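Protein-peptide AlphaScreen: BAZ2B 50 nM, b-H3K14Ac 50 nM, 1x PBS pH 7.4 + 0.01% Tween-20. Preincubation 30 min RT; cpd 30 min RT (top 110 uM); beads 20 min RT, light-protected.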
12-LOX inh = Primary qHTS assay for inhibitors of human arachidonate 12S-lipoxygenase (ALOX12): Round 2. 580,000 tested, 1.1% active. Potency, µM (titrated, usually from 108 µM), for the others: top-dose activity change, negative = inhibition, hits mostly inhibitors. purified 12hLO, xylenol orange hydroperoxide absorbance. AID 1671190, 2021; note: % is set by controls: 0 for no effect and ±100 for the full control effect
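Purified human 12hLO (150 nM final) in 25 mM Hepes, 0.01% Triton X-100, pH 7.0 was preincubated 15 min at room temperature with compound. Then 40 uM arachidonic acid was added, 30 min. Hydroperoxide was read by Fe-XO absorbance ratio 573/405 nm.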
PLK1 PBD inh = qHTS for Inhibitors of PLK1-PDB (polo-like kinase 1 - polo-box domain): Primary Screen; AID 720504, 2013; 360,000 tested, 2.8% active; Plk1 PBD binding of FITC phosphopeptide, fluorescence polarization; Potency, µM, without a hit: max response, negative = inhibition, usual class: inhibitors; note: series mostly up to about 57 µM; % is set by controls: 0 for no effect and ±100 for the full control effect; nearly all actives have a fitted effect of over 65% in size
An asterisk follows results filed as active; ? = inconclusive; . = no result shown; [ ] = remark or other dose. Calls come from the whole dose curve; as a rule, active = well fitted curve in the direction sought with a large enough effect; inconclusive = small, poorly fitted or top-dose-only effect, or another doubt; inactive = no such curve, though single readings can be large; an effect the other way counts as inactive or inconclusive. Potency is the fitted concentration of half-maximal effect.

SMILES	HP1b chromo inh	G9a inh	JMJD2A Tudor	BAZ2B inh	12-LOX inh	PLK1 PBD inh
O=C(N/N=C/c1cccc(F)c1)c1cc(-c2ccco2)nc2ccccc12	28µM*	?	?	6.3µM*	-14%[57.4 µM]	11µM*
CC(C)C(=O)Nc1ccc(NC(=O)Cc2c[nH]c3ccccc23)cc1	.	.	.	.	4%	.
O=[N+]([O-])c1ccc(/C=N/Nc2cccc(Cl)c2)cc1	.	.	.	.	3.2µM*	.
CCCOc1ccc(N2C(=O)CC(N3CCC(O)(c4cccc(C(F)(F)F)c4)CC3)C2=O)cc1 (stereo unspecified)	37%	-27%[59 µM]	-12%	1%	0%	-4%
Cc1ccccc1OCC(=O)Nc1ccc(N2CCOCC2)cc1N1CCOCC1	3%	10µM*	-30%	-38%	239%	1%
COc1ccc(N2CCN(Cc3nc4c(c(=O)n(C)c(=O)n4C)n3CCc3ccccc3)CC2)cc1	3%	7.9µM*	-19%	-3%	13%	-14%
CCOC(=O)c1cc2sccc2n1CC(=O)N1CCCc2ccccc21	11%	-5%[12.7 µM]	-22%	-3%	?	0%
CCOc1cc(C(=S)N2CCOCC2)ccc1OC	-18%	10µM*	-17%	1%	?	24µM*
Cc1cc(C)cc(-n2ccn(CC(=O)NCCc3ccccc3)c(=O)c2=O)c1	30%	27%[59 µM]	2%	-2%	16%	-9%
COc1ccc(OC)c(-c2cc(C(=O)Nc3ccccc3C(N)=O)c3ccccc3n2)c1	38%	.	-26%	.	11%	-7%
CCOc1ccc(-c2csc(NNC3=NCCCCC3)n2)cc1	?	7.9µM*	-8%[11.4 µM]	50µM*	?	19µM*
CC(C)(C)c1ccc(-c2nnc(SCC(=O)O)n2N)cc1	42%	45µM*	-11%	1%	-6%	-11%
COCCNC(=O)CCCC(=O)NCCOC	51%	20%[59 µM]	25µM*	8%	-13%	-21%
O=C(N/N=C/c1cc(Br)ccc1OC(=O)c1ccc(Br)cc1)c1ccncc1	?	21%	89µM*	50µM*	3%	4%
S=c1[nH]ncn1/N=C/c1ccccc1	42%	26%[2.33 µM]	6.3µM*	-8%	?	-8%
COc1ccc(NS(=O)(=O)c2ccc(OC)c(OC)c2)cc1OC	18%	17%[59 µM]	-19%	0%	0%	-13%
CCC(=O)Nc1nnc(SCc2ccc(F)cc2)s1	46%	8.9µM*	3%	1%	29%	-4%
COc1cc(NC(=O)c2cccc(NC3=NC4CS(=O)(=O)CC4S3)c2)cc(OC)c1OC (stereo unspecified)	31%	21%	-15%	-30%	-14%	-8%
Cc1cccc(NC(=O)CCc2c(C)nn(-c3ccc(N4CCCCC4)nn3)c2C)c1	13%[57 µM]	16%	-27%	-31%[57.1 µM]	20%	-3%
COC(=O)c1cc(NC(=O)c2cccc(N(C)C)c2)cc(C(=O)OC)c1	.	.	.	.	7%	.
S=C(NCc1ccccc1)NCc1ccco1	5%	?	-25%	-30%	0%	?
CCCC(C)NCC(=O)Nc1ccccc1-c1ccccc1 (stereo unspecified)	?	?	1.1µM*	?	?	-7%
Cc1ccc(SCc2nc3c(c(=O)[nH]c(=O)n3C)n2C)cc1	.	.	.	.	2%	.
CCCNC(=O)c1nnsc1S(=O)(=O)c1ccc(Cl)cc1	16%	13µM*	-14%	-12%	-9%	?
